Screening data deposited in PubChem BioAssay by National Center for Advancing Translational Sciences (NCATS).
In the library only some 14% were active in any assay of this set; here they are far more common.
Marburg entry inh: inhibitors of Marburg virus binding or cell entry; Marburg virus pseudotyped entry inhibition, cell reporter; Potency, µM (doses to about 37.8 µM), actives largely listed as inhibitors; hit rate 1.8% among 300,000; calls by dose curve; tested in HEK293 cells
HCV inh: HCV inhibition | Potency, µM (titrated, usually from 41.8 µM), usual class: inhibitors | hit rate 3.4% among 340,000 | Huh7.5.1 HCVcc-Cre infection, luciferase reporter, 44 h
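Seed cells (1,000/well) for 4 h; treat with compound and infect with HCVcc-Cre, moi about 0.5. Incubate 44 h, then detect luciferase activity.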
Pf growth 96h: P. falciparum growth inhibition at 96 hours; P. falciparum luciferase reporter growth, 96 h; Potency, µM (doses to about 28.7 µM), hits mostly inhibitors; hit rate 6.9% among 320,000; AID 504834
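Erythrocytes infected with luciferase-expressing P. falciparum were dispensed at 2% hematocrit and 0.05% parasitemia (final), then incubated with compounds 96 hours at 37 C in 5% CO2. Luminescence after detection reagent addition reported growth.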
LASV entry inh: inhibitors of Lassa virus binding or cell entry. Lassa virus pseudotype entry inhibition, cell reporter. Potency, µM (highest dose often 37.9 µM), actives largely listed as inhibitors. hit rate 1.2% among 300,000. AID 540256; calls by dose curve; tested in HEK293 cells; also: nearly all actives have a fitted effect of over 50% in size
HCMV inh: human cytomegalovirus inhibition; hit rate 4.5% among 410,000; activity change, negative = inhibition, % at 57.5 µM; AID 1259415; HFF cells, HCMV-luciferase reporter, 72 h; hits give low values; in the data active = activity change below about -60%; inconclusive = no clear call, values can overlap the other calls; inactive = above about -39%
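Human foreskin fibroblasts infected with luciferase-reporter HCMV at MOI 1 PFU/cell, compounds at two doses. Luciferase measured 72 h post infection; normalized to buffer-only basal and Salinomycin (10uM) controls.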
Pf growth 48h: P. falciparum growth inhibition at 48 hours (one generation); P. falciparum luciferase growth in erythrocytes, 48 h; Potency, µM (doses to about 28.7 µM), usual class: inhibitors; hit rate 5.9% among 310,000
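A one-generation exposure of luciferase-tagged malaria parasites in RPMI 1640/Albumax erythrocyte culture, 37 C and 5% CO2. Inhibition is inferred from decreased luminescence after adding detection reagent.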
Of the large screens only hits and unclear results are named; the others gave an inactive call. Unless noted, calls follow the shape of the dose curve; as a rule, active = well fitted inhibition curve with a large enough effect; inconclusive = small, poorly fitted or top-dose-only effect, or another doubt; inactive = no such curve, though single readings can be large or run the other way.

CCOc1ccc(S(=O)(=O)N2CCOCC2)cc1NC(=O)CN1C(=O)NC2(CCCCC2)C1=O	none (no result: Marburg entry inh, LASV entry inh)
Cc1ccnc(SCC(=O)N2CCN(C(c3ccccc3)c3ccccc3)CC2)n1	Pf growth 96h 14.7µM (no result: Pf growth 48h)
CCOc1ccc(N2C(N)=NC(N)=NC2(C)C)cc1	Marburg entry inh inconclusive, HCMV inh -68, Pf growth 48h 0.13µM
O=C(O)CC1=C(c2ccc(F)cc2)CCC1=O	Pf growth 96h 6.6µM
Cc1ccc(-c2nn(-c3ccccc3)cc2C(=O)Nc2ccc(C)c(S(=O)(=O)N3CCOCC3)c2)cc1	Pf growth 96h inconclusive, Pf growth 48h 10µM
Cc1nc(CS(=O)c2ccccc2)cc(N2CCOCC2)n1 (stereo not drawn)	Pf growth 96h 8.3µM, Pf growth 48h inconclusive
COC(CNC(=O)c1ccc(CS(=O)(=O)c2ccc(Br)cc2)o1)OC	none
CC1=C(C(=O)OC(C)C)C(c2cccc(F)c2)N2C(=O)C(C)SC2=N1 (stereo not drawn)	Pf growth 96h inconclusive, Pf growth 48h 12µM
CC1Cc2cc(S(=O)(=O)CCC(=O)N3CCN(c4ccccc4)CC3)ccc2N1C(=O)C1CC1 (stereo not drawn)	HCV inh inconclusive, Pf growth 96h 9.3µM (no result: Marburg entry inh, LASV entry inh)
Cc1ccc(N(C)/N=C/c2ccc(Cl)cc2Cl)nn1	HCMV inh -67.5 (no result: Marburg entry inh, LASV entry inh)
Cc1cccc(NC(=O)CSCC(=O)N(C)Cc2ccc(Cl)c(Cl)c2)c1	Pf growth 96h inconclusive, Pf growth 48h inconclusive (no result: Marburg entry inh, LASV entry inh)
Cc1csc(NC(=O)CSc2ncc(-c3ccccc3)[nH]2)n1	HCMV inh -98
Cc1[nH]n(-c2ccccc2)c(=O)c1N=Nc1c(O)cc(S(=O)(=O)N(C)C)c2ccccc12	HCV inh inconclusive, Pf growth 96h 4.1µM, HCMV inh -99, Pf growth 48h 3.3µM (no result: Marburg entry inh, LASV entry inh)
COc1ccc(N2CCN(CCCn3cnc4c(OC)ncnc43)CC2)cc1	none (no result: Marburg entry inh, HCV inh, Pf growth 96h, LASV entry inh, Pf growth 48h)
CC(C)c1ccc(Nc2sc(C(=O)c3ccccc3)c(N)c2S(=O)(=O)c2ccccc2)cc1	LASV entry inh inconclusive (no result: Marburg entry inh, HCV inh, Pf growth 96h, Pf growth 48h)
CCCCn1c(N)c(N(C(=O)CSc2nncn2-c2ccccc2C)C2CCCC2)c(=O)[nH]c1=O	none (no result: Marburg entry inh, Pf growth 96h, LASV entry inh, Pf growth 48h)
CCC(C)NC(=O)C1CCC(=O)N(c2cc(OC)c(OC)c(OC)c2)C1c1ccc(OC)cc1 (stereo not drawn)	Pf growth 96h inconclusive, Pf growth 48h inconclusive
COc1ccc(C[C@@H]2CN3C(=NC[C@@H]3Cc3ccc(O)cc3)N2C[C@H](C)NC(=O)CCC2CCCCC2)cc1	Pf growth 96h 0.74µM, Pf growth 48h 1.2µM (no result: Marburg entry inh, LASV entry inh, HCMV inh)
Cc1cccc(C(=O)N/N=C/c2coc3ccccc3c2=O)c1	none (no result: Marburg entry inh, LASV entry inh)
Cc1nc(-c2c(-c3ccc(O)cc3O)noc2C(F)(F)F)cs1	Marburg entry inh inconclusive, HCV inh inconclusive, LASV entry inh inconclusive, HCMV inh -67, Pf growth 48h inconclusive (no result: Pf growth 96h)
Cc1ccc(C2(C)NC(=O)N(CC(=O)N3CCN(S(=O)(=O)c4cccc(F)c4)CC3)C2=O)cc1 (stereo not drawn)	Pf growth 96h 11.7µM
Cc1ccccc1-c1nn2c(=O)cc(CN3CCN(C(=O)c4ccc(C(C)(C)C)cc4)CC3)nc2s1	none (no result: Marburg entry inh, HCV inh, Pf growth 96h, Pf growth 48h)
C[C@@H]1CN([C@@H](C)CO)C(=O)c2cc(Br)cnc2O[C@@H]1CN(C)C(=O)CN(C)C	none (no result: Marburg entry inh, HCV inh, Pf growth 96h, LASV entry inh, Pf growth 48h)
CCOC(=O)c1nnn(-c2nonc2N)c1-c1ccc(Cl)cc1	Pf growth 96h inconclusive, HCMV inh inconclusive, Pf growth 48h 12µM (no result: Marburg entry inh, LASV entry inh)
COc1ccc(Cn2c(C)nc3c(c2=O)c2nc4ccccc4nc2n3Cc2ccco2)cc1	HCV inh inconclusive (no result: Pf growth 96h, LASV entry inh, Pf growth 48h)
CCOC(=O)C1=C(C)N=C2SC(C)C(=O)N2C1c1cccc(F)c1 (stereo not drawn)	Marburg entry inh inconclusive, Pf growth 96h inconclusive (no result: Pf growth 48h)
CSc1ccc(CNC(=O)CCc2c(C)nn(-c3ccc(N4CCCC4)nn3)c2C)cc1	none (no result: Marburg entry inh, HCV inh, Pf growth 96h, Pf growth 48h)
O=C(/C=C/c1ccc(F)cc1)NNC(=O)CCN1CCN(Cc2ccccc2)CC1	Marburg entry inh inconclusive, LASV entry inh inconclusive, HCMV inh -96
Cc1cc(C)n(/N=C/c2ccc(C(C)C)cc2)c(=O)c1C#N	Marburg entry inh inconclusive, Pf growth 96h inconclusive, LASV entry inh inconclusive, Pf growth 48h 1.9µM
CS(=O)(=O)N1CCN(c2ccccc2NC(=O)c2ccc3ccccc3c2)CC1	HCV inh inconclusive, Pf growth 96h inconclusive, Pf growth 48h 12µM
O=C(CCNC(=O)c1ccccc1)NC1CCCc2ccccc21 (stereo not drawn)	Marburg entry inh inconclusive, Pf growth 48h inconclusive
CCOc1ccccc1N1CCN(CC(=O)Nc2nccs2)CC1	none (no result: Marburg entry inh, HCV inh, Pf growth 96h, LASV entry inh, Pf growth 48h)
Cc1cccc(C)c1Nc1ncnc(N)c1[N+](=O)[O-]	none
O=C(CNc1cccc(S(=O)(=O)N2CCCCC2)c1)Nc1ccc(C(F)(F)F)cc1	HCMV inh -79 (no result: Marburg entry inh, HCV inh, Pf growth 96h, LASV entry inh, Pf growth 48h)
COc1cc(C(=O)NCCc2ccc(S(N)(=O)=O)cc2)ccc1OCc1c(C)noc1C	Pf growth 96h inconclusive, Pf growth 48h inconclusive (no result: Marburg entry inh, LASV entry inh)
C=CCNc1nc(N)c([N+](=O)[O-])c(NCc2ccccc2)n1	Pf growth 96h inconclusive (no result: HCMV inh)
CCOc1ccccc1N1CCN(CC(=O)Nc2ccnn2C2CCCC2)CC1	HCV inh 12.6µM (no result: Marburg entry inh, LASV entry inh)
O=C(Nc1cccc(S(=O)(=O)N2CCOCC2)c1)c1cn(-c2ccccc2)nc1-c1ccc(F)cc1	Marburg entry inh inconclusive, HCV inh inconclusive
COc1ccc(/C=C(/C#N)C(=O)Nc2cccc([N+](=O)[O-])c2)cc1C(=O)O	HCV inh inconclusive, HCMV inh -102
CC(=O)c1ccc(NC(=O)c2sc(-n3nc(C)c(Cc4ccccc4)c3C)nc2C)cc1	none (no result: HCV inh, Pf growth 96h, Pf growth 48h)
Cc1ccc(-n2nc3c(N4CCCC(C(=O)NCc5ccc(Cl)cc5)C4)nnc(C)c3c2C)cc1 (stereo not drawn)	none (no result: Marburg entry inh, HCV inh, Pf growth 96h, Pf growth 48h)
CC(=O)c1ccc(NC(=O)COc2ccccc2-c2nc(C)no2)cc1	none (no result: HCV inh, Pf growth 96h, Pf growth 48h)
Cc1oc(C(C)(C)C)cc1C(=O)N1CCN(C(c2ccccc2)c2ccccc2)CC1	Marburg entry inh inconclusive, Pf growth 96h 11.7µM, LASV entry inh inconclusive, HCMV inh inconclusive, Pf growth 48h 5.86µM
CCOC(=O)N1CCN(C(=O)C2CC(=O)N(c3ccc(OC)cc3)C2c2ccc(OC)cc2)CC1 (stereo not drawn)	Marburg entry inh inconclusive, Pf growth 96h inconclusive, LASV entry inh inconclusive, Pf growth 48h 9.28µM
CCc1nc2c(OCc3cccc(Cl)c3)cccn2c1N(C)C(=O)c1ccco1	none (no result: Marburg entry inh, HCV inh, Pf growth 96h, LASV entry inh, Pf growth 48h)
CCOC(=O)c1nnn(-c2nonc2N)c1COc1ccc(F)cc1	none (no result: Pf growth 96h, Pf growth 48h)
COc1ccc(Nc2ccc(S(=O)(=O)N3CCCCC3)cc2[N+](=O)[O-])cc1	HCV inh inconclusive
CCOc1ccccc1NC(=O)CN1CCC(NC(=O)c2ccccc2C)CC1	HCV inh inconclusive, Pf growth 96h inconclusive, Pf growth 48h inconclusive
Cc1ccc(-n2ncc3c(Nc4cccc(C)c4)ncnc32)cc1	none (no result: Marburg entry inh, HCV inh, Pf growth 96h, Pf growth 48h)
